From PubChem BioAssay (EPA / NIEHS) come the findings set out here.

Common to all, as to conditions: mRNA level, 48 h; actives raise or lower the signal
Read-out in experiment [1]: ABC Transporter (ABCC2), ABCC2 (gene 1244)
Nature of the experiment: LTEA_HepaRG_ABCC2: Life Technologies and Expression Analysis (LTEA) Assay for ABC Transporter (ABCC2) using HepaRG (AID 2283464). The essentials: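 HepaRG, 48 h post-plating; serum-free induction medium; cpd 8-pt, 100 uM top, half-log, 0.5% DMSO, duplicate, 48 h. Readout: ABCC2 mRNA by qRT-PCR, norm. ACTB/GAPDH/POLR2A. Bidirectional fit vs DMSO baseline.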

Read-out in experiment [2]: Broad substrate specificity ATP-binding cassette transporter ABCG2 (Homo sapiens) (UniProt Q9UNQ0)
The experiment in a line: LTEA_HepaRG_ABCG2: Life Technologies and Expression Analysis (LTEA) Assay for ABC Transporter (ABCG2) using HepaRG (AID 2283465). The gist of the method:
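Differentiated HepaRG cells in serum-free induction medium were exposed for 48 h, in duplicate, to eight half-log concentrations up to 100 uM in 0.5% DMSO. ABCG2 mRNA was measured by TaqMan qRT-PCR, normalized to ACTB, GAPDH and POLR2A, and fitted bidirectionally versus DMSO.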

Read-out in experiment [3]: ATP-citrate lyase (ACLY), ACLY (gene 47)
Nature of the experiment: LTEA_HepaRG_ACLY: Life Technologies and Expression Analysis (LTEA) Assay for ATP-citrate lyase (ACLY) using HepaRG (AID 2283466). The gist of the method:
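Differentiated human HepaRG cells in serum-free induction medium exposed 48 h, in duplicate, to eight half-log concentrations from 100 uM top in 0.5% DMSO; ACLY mRNA measured by qRT-PCR, normalized to ACTB, GAPDH, POLR2A, fitted bidirectionally versus DMSO.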

Read-out in experiment [4]: Peroxisomal acyl-coenzyme A oxidase 1 (ACOX1) gene, ACOX1 (gene 51)
Nature of the experiment: LTEA_HepaRG_ACOX1: Life Technologies and Expression Analysis (LTEA) Assay for Peroxisomal acyl-coenzyme A oxidase 1 (ACOX1) gene using HepaRG (AID 2283467). The essentials: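 Differentiated human HepaRG cells were exposed in duplicate for 48 h in serum-free induction medium to eight half-log concentrations up to 100 uM in 0.5% DMSO. ACOX1 mRNA was then quantified by TaqMan qRT-PCR, normalized to ACTB, GAPDH and POLR2A.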

Read-out in experiment [5]: Alkaline Phosphatase, Placental (ALPP) gene, ALPP (gene 250)
The experiment in a line: LTEA_HepaRG_ALPP: Life Technologies and Expression Analysis (LTEA) Assay for Alkaline Phosphatase, Placental (ALPP) gene using HepaRG (AID 2283468). The gist of the method:
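HepaRG, 48 h plating then 48 h dosing, serum-free induction medium, 0.5% DMSO. 8 conc, half-log, max 100 uM, duplicates. Endpoint: ALPP transcript by qRT-PCR, housekeeping-normalized; gain or loss fitted vs DMSO.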

Read-out in experiment [6]: Bcl-2 (BAD) gene, BAD (gene 572)
Nature of the experiment: LTEA_HepaRG_BAD: Life Technologies and Expression Analysis (LTEA) Assay for Bcl-2 (BAD) gene using HepaRG (AID 2283469). The gist of the method: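 Differentiated human HepaRG cells in serum-free induction medium were exposed in duplicate for 48 h to eight concentrations (top 100 uM, half-log steps, 0.5% DMSO). BAD mRNA was quantified by qRT-PCR normalised to ACTB, GAPDH and POLR2A, with bidirectional fitting versus DMSO.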

Read-out in experiment [7]: Bcl-2 (BAX) gene, BAX (gene 581)
Nature of the experiment: LTEA_HepaRG_BAX: Life Technologies and Expression Analysis (LTEA) Assay for Bcl-2 (BAX) gene using HepaRG (AID 2283470). The essentials:
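Concentration-response endpoint fitted in both directions relative to 0.5% DMSO vehicle. Human HepaRG cultures receive test chemicals for 48 h at up to 100 uM; BAX mRNA is quantified by qRT-PCR against housekeeping genes.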

Read-out in experiment [8]: adenosine kinase (ADK) gene, ADK (gene 132)
The experiment in a line: LTEA_HepaRG_ADK: Life Technologies and Expression Analysis (LTEA) Assay for adenosine kinase (ADK) gene using HepaRG (AID 2283471). The gist of the method: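 ADK expression quantified by qRT-PCR, normalised to three housekeeping genes, after 48 h exposure of HepaRG cells to eight concentrations (top 100 uM, half-log steps, duplicate, 0.5% DMSO). Up- or down-regulation fitted relative to vehicle.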

Read-out in experiment [9]: Alpha-fetoprotein (AFP) gene, AFP (gene 174)
The experiment in a line: LTEA_HepaRG_AFP: Life Technologies and Expression Analysis (LTEA) Assay for Alpha-fetoprotein (AFP) gene using HepaRG (AID 2283472). The gist of the method: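 After a 48 h plating period, cells are moved to serum-free induction medium and dosed in duplicate (100 uM maximum, half-log dilutions, 0.5% DMSO) for another 48 h. Total RNA goes to TaqMan qRT-PCR; AFP signal is housekeeping-normalized.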

Read-out in another experiment: BCL2L11 (gene 10018)
Nature of the experiment: LTEA_HepaRG_BCL2L11: Life Technologies and Expression Analysis (LTEA) Assay for Bcl-2 (BCL2L11) gene using HepaRG (AID 2283473). The gist of the method: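 Read-out is BCL2L11 transcript level by qRT-PCR, normalized to three housekeeping genes and fitted bidirectionally against 0.5% DMSO vehicle. HepaRG cells received chemicals for 48 h in serum-free induction medium, 100 uM down in half-log dilutions.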

Read-out in experiment [10]: Apolipoprotein A-V (APOA5) gene, APOA5 (gene 116519)
Nature of the experiment: LTEA_HepaRG_APOA5: Life Technologies and Expression Analysis (LTEA) Assay for Apolipoprotein A-V (APOA5) gene using HepaRG (AID 2283474). The essentials:
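Readout is APOA5 transcript level by qRT-PCR on Fluidigm dynamic arrays, normalized to three housekeeping genes. HepaRG cultures received chemicals for 48 h at up to 100 uM (half-log steps, 0.5% DMSO), with gain or loss scored relative to DMSO.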

Read-out in experiment [11]: Apoptosis regulator Bcl-2 (Homo sapiens) (UniProt P10415)
Nature of the experiment: LTEA_HepaRG_BCL2: Life Technologies and Expression Analysis (LTEA) Assay for Bcl-2 gene using HepaRG (AID 2283475). The gist of the method:
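Expression change of BCL2 mRNA in HepaRG after 48 h dosing, quantified by TaqMan qRT-PCR against three endogenous controls. Concentration-response used eight points up to 100 uM, vehicle 0.5% DMSO.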

Read-out in experiment [12]: Bcl-2 (BID) gene, BID (gene 637)
Nature of the experiment: LTEA_HepaRG_BID: Life Technologies and Expression Analysis (LTEA) Assay for Bcl-2 (BID) gene using HepaRG (AID 2283476). The gist of the method:
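Gain or loss of BID expression is fitted relative to 0.5% DMSO vehicle. Human HepaRG liver cells received a 48 h chemical exposure over an eight-point concentration range.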

Read-out in the next experiment: Caspase-3 (Homo sapiens) (UniProt P42574)
Nature of the experiment: LTEA_HepaRG_CASP3: Life Technologies and Expression Analysis (LTEA) Assay for cysteine-aspartic acid protease (CASP3) using HepaRG (AID 2283477). The essentials: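 Read-out is CASP3 mRNA level by TaqMan qRT-PCR in human HepaRG cells after 48 h chemical exposure. Eight half-log concentrations topping at 100 uM were tested in 0.5% DMSO; gain or loss was fitted relative to DMSO.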

Read-out in experiment [13]: Cytochrome P450 (CYP24A1), CYP24A1 (gene 1591)
Nature of the experiment: LTEA_HepaRG_CYP24A1: Life Technologies and Expression Analysis (LTEA) Assay for Cytochrome P450 (CYP24A1) using HepaRG (AID 2283478). The gist of the method:
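HepaRG, 48 h chemical exposure, 8-pt half-log CRC from 100 uM, 0.5% DMSO vehicle, duplicates. Endpoint: CYP24A1 mRNA by Fluidigm TaqMan qRT-PCR, normalized ACTB/GAPDH/POLR2A; gain/loss fit vs DMSO.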

Read-out in experiment [14]: Cytochrome P450 (CYP1A2), CYP1A2 (gene 1544)
The experiment in a line: LTEA_HepaRG_CYP1A2: Life Technologies and Expression Analysis (LTEA) Assay for Cytochrome P450 (CYP1A2) using HepaRG (AID 2283479). The essentials: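 CYP1A2 transcript induction or loss, quantified by Fluidigm qRT-PCR against three housekeeping genes, was fitted bidirectionally against 0.5% DMSO controls. Human HepaRG cells received eight half-log concentrations from 100 uM over 48 h.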

Read-out in experiment [15]: cysteine-aspartic acid protease (CASP8), CASP8 (gene 841)
Nature of the experiment: LTEA_HepaRG_CASP8: Life Technologies and Expression Analysis (LTEA) Assay for cysteine-aspartic acid protease (CASP8) using HepaRG (AID 2283480). The gist of the method:
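Differentiated human HepaRG cells, plated 48 h then switched to serum-free induction medium, were exposed in duplicate for 48 h to 8 half-log concentrations up to 100 uM in 0.5% DMSO. CASP8 mRNA was quantified by qRT-PCR, normalized to ACTB/GAPDH/POLR2A.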

Read-out in experiment [16]: Cytochrome P450 (CYP2B6), CYP2B6 (gene 1555)
Nature of the experiment: LTEA_HepaRG_CYP2B6: Life Technologies and Expression Analysis (LTEA) Assay for Cytochrome P450 (CYP2B6) using HepaRG (AID 2283481). The essentials:
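HepaRG cells plated 48 h, switched to serum-free induction medium, then dosed 48 h (8 points, half-log from 100 uM, 0.5% DMSO). RNA isolated; CYP2B6 expression measured by qRT-PCR; gain or loss fitted relative to DMSO.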

Read-out in experiment [17]: Cytochrome P450 2C19 (Homo sapiens) (UniProt P33261)
The experiment in a line: LTEA_HepaRG_CYP2C19: Life Technologies and Expression Analysis (LTEA) Assay for CYP2C19 using HepaRG (AID 2283482). The gist of the method:
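Transcript levels of CYP2C19 were quantified by qRT-PCR after HepaRG cells were treated for 48 hours with test chemicals up to 100 uM (eight half-log concentrations, 0.5% DMSO vehicle). Gain or loss of signal was fitted relative to DMSO.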

Read-out in the next experiment: CYP2C8 (gene 1558)
Nature of the experiment: LTEA_HepaRG_CYP2C8: Life Technologies and Expression Analysis (LTEA) Assay for CYP2C8 using HepaRG (AID 2283483). The gist of the method:
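Differentiated human HepaRG cells were exposed for 48 h in serum-free induction medium to eight half-log concentrations up to 100 uM in 0.5% DMSO, in duplicate. CYP2C8 mRNA was measured by TaqMan qRT-PCR, normalized to ACTB, GAPDH and POLR2A, and fitted bidirectionally against DMSO.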

Active and inactive are the calls of the source. The calls were made as follows: active = hit-call score of the fitted dose curve at least 0.9, where 1 is the maximum; inactive = score below 0.9.

Chain of Caspase-3 (Homo sapiens) (P42574 whole entry, looked up): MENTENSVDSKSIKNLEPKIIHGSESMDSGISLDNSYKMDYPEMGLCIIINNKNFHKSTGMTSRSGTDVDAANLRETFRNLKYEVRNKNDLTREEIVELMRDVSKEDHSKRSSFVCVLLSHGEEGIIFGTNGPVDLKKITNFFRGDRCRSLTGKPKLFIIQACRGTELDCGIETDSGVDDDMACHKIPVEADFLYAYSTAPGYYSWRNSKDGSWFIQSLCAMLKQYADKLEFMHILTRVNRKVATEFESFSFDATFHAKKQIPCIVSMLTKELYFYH
Chain of Broad substrate specificity ATP-binding cassette transporter ABCG2 (Homo sapiens) (Q9UNQ0 whole entry, looked up): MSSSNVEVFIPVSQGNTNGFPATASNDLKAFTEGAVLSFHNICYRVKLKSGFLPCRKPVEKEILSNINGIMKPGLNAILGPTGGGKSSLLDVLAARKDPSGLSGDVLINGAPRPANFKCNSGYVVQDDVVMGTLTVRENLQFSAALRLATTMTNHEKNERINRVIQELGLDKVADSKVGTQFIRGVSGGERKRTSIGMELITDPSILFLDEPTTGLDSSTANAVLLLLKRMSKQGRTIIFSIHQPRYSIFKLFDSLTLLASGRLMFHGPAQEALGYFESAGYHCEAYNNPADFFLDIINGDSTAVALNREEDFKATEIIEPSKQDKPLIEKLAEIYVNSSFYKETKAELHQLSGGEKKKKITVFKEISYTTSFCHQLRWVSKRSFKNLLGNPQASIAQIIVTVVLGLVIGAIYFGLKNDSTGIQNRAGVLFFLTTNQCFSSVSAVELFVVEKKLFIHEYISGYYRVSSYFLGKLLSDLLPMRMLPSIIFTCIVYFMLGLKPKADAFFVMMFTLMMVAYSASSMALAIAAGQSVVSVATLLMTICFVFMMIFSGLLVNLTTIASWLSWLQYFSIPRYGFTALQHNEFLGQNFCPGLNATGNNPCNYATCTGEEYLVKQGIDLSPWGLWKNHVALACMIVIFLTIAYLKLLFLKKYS
Chain of Cytochrome P450 2C19 (Homo sapiens) (P33261 whole entry, looked up): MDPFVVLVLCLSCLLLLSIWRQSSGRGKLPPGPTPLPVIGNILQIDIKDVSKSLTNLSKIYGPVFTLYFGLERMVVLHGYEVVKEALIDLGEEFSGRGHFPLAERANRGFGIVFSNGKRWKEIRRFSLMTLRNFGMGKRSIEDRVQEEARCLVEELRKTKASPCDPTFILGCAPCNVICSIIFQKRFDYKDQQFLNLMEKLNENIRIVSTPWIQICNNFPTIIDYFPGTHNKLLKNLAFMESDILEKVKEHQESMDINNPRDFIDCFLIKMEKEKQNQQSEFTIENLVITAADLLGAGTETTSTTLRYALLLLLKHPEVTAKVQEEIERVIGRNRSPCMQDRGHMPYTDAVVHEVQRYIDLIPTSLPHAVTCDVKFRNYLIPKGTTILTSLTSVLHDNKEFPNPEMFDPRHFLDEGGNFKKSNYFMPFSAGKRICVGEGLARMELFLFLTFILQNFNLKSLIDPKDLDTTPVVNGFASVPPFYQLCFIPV
Chain of Apoptosis regulator Bcl-2 (Homo sapiens) (P10415 whole entry, looked up): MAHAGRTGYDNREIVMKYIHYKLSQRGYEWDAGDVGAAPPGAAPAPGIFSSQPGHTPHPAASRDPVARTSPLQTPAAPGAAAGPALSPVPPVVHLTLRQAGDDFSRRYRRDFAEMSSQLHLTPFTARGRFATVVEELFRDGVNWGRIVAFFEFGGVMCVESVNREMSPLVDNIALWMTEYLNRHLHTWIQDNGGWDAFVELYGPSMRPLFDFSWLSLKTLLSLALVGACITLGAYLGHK

Take `ClC(Cl)c1ccccc1`: the molecule was classed as inactive in [1], in experiment [2], in experiment [3], in experiment [4], in experiment [5] and in experiment [6]. The molecule was classed as inactive (in [7]; in [8]; in [9]; with BCL2L11 (gene 10018); in experiment [10]; in experiment [11]). The molecule was classed as inactive (in [12]; with Caspase-3 (Homo sapiens); in experiment [13]; in experiment [14]; in [15]; in [17]). Moreover, in the experiment with CYP2C8 (gene 1558), the molecule was classed as inactive. For the same molecule, the AC50 in experiment [16] was 22.8 µM (active).
With `Cc1ccc([N+](=O)[O-])cc1C`, the result in experiment [1], in [2], in [3], in [4], in experiment [5] and in experiment [7] was inactive. Also, the molecule was classed as inactive (in experiment [8]; in [9]; in the experiment with BCL2L11 (gene 10018); in experiment [10]; in experiment [11]; in experiment [12]). The outcome (in the experiment with Caspase-3 (Homo sapiens); in experiment [13]; in [14]; in experiment [15]; in experiment [16]; in [17]) was inactive. Besides, the molecule was called inactive with CYP2C8 (gene 1558).
Take `Nc1cc2c3c(c1)C(c1ccccc1)=N[C@@H](NC(=O)c1cccnc1)C(=O)N3CC2`: the result in [1], in [2], in experiment [3], in experiment [4], in [5] and in experiment [7] was inactive. For the same molecule, the molecule was called inactive (in [8]; in [9]; with BCL2L11 (gene 10018); in experiment [10]; in experiment [11]; in experiment [12]). Besides, the result (in the experiment with Caspase-3 (Homo sapiens); in [13]; in experiment [15]; with CYP2C8 (gene 1558)) was inactive. In addition, the concentration at half-maximal activity (AC50) in experiment [14] is 50 µM (active); in experiment [16] it was 3.51 µM (active); in [17], 9.8 µM (active).
In the case of `ClC(Cl)(Cl)c1ccccc1`, the molecule was classed as inactive in [1], in [2], in experiment [3], in [4], in experiment [5] and in [6]. In addition, the call (in [7]; in experiment [8]; in [9]; with BCL2L11 (gene 10018); in [10]; in experiment [11]) was inactive. Besides, the molecule was classed as inactive (in experiment [12]; in the experiment with Caspase-3 (Homo sapiens); in experiment [13]; in experiment [14]; in experiment [15]; in [16]). For the same molecule, the outcome (in experiment [17]; with CYP2C8 (gene 1558)) was inactive.
On to `CCCCc1ccccc1`, for which the result in experiment [1], in [2], in experiment [3], in [4], in [5] and in [7] was inactive. The result (in experiment [8]; in experiment [9]; in the experiment with BCL2L11 (gene 10018); in experiment [10]; in [11]; in experiment [12]) was inactive. The call (with Caspase-3 (Homo sapiens); in experiment [13]; in [15]; in experiment [16]; in experiment [17]; in the experiment with CYP2C8 (gene 1558)) was inactive. Moreover, the AC50 in experiment [14] was 50 µM (active).

By AC50 is commonly meant the concentration giving half of the maximal activity seen.
